The list is not random: actives were taken first. Their share in the collection is about 4%.
NALP1 yeast inh: NALP1 inhibition | AID 2071 | 280,000 compounds, 0.61% hits | S. cerevisiae NALP1/ASC/caspase-1 growth, X-gal OD620, 72 h | inhibition, % at 10 µM; in the data active means inhibition mostly above about 24%, no sharp cut-off; inactive means mostly below about 32%
tim10-1 inh: tim10-1 yeast growth inhibition; AID 463190; 330,000 compounds, 2.2% hits; S. cerevisiae tim10-1 ts strain growth, BacTiter-Glo, 24 h; inhibition, % at 20 µM;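 active means inhibition of at least 40%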;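 further: mutant grown at 25 °C; 0% = DMSO wells with yeast and 100% = wells holding no yeast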
TIM10 inh: inhibits growth of TIM10 yeast strain; S. cerevisiae TIM10 strain growth, BacTiter-Glo luminescence, 24 h; inhibition, % at 10 µM; 330,000 compounds, 1.4% hits; AID 463195;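 active means inhibition of 40% or more at the single tested concentration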;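 further: wild-type TIM10 isogenic control strain grown at permissive 25 °C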
NLRP3 yeast inh: inhibitors of NALP3 inflammasome in yeast | Yeast reconstituted NLRP3/ASC/caspase-1, beta-gal luminescence, 24 h | 330,000 compounds, 0.39% hits | AID 2825 | inhibition, % at 10 µM;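 active means inhibition of 50% or more; inactive means inhibition below 50%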;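 further: plate controls were induced DMSO wells for no effect and uninduced yeast grown without galactose for full effect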
tim23-1 inh: tim23-1 yeast growth inhibition; inhibition, % at 20 µM; S. cerevisiae tim23-1 growth, BacTiter-Glo luminescence, 24 h; 330,000 compounds, 1.3% hits; AID 463212;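 active means growth inhibition of the mutant yeast at or above 50%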;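 further: temperature-sensitive mutant grown at 25 °C; plate controls were DMSO-treated mutant yeast for no effect and medium wells lacking yeast for full effect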
TIM10 conf: TIM10 yeast growth inhibition, confirmed; S. cerevisiae tim10 strain growth, BacTiter-Glo luminescence, 24 h; shares compounds with TIM10 inh; inhibition, % at 10 µM; 4,600 compounds, 63% hits;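 active means inhibition of yeast growth at or above a set limit in either of two replicates at 10 µM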;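 further: this counterscreen used the strain with wild-type TIM10; 0% = yeast with DMSO and 100% = medium wells lacking yeast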
* hit, by the source's call; x = no result given.

SMILES | NALP1 yeast inh | tim10-1 inh | TIM10 inh | NLRP3 yeast inh | tim23-1 inh | TIM10 conf
O=C(Cn1cnc2ccc(Cl)cc2c1=O)NC1CCS(=O)(=O)C1 (centres undefined) | x | 0 | 0 | 14 | 21 | x
CCc1c(C)nc(Nc2nc(C)c3ccc(OC)cc3n2)[nH]c1=O | 2 | 31 | 31 | 7 | 42 | x
O=C(Nc1nc2ccccc2s1)C1CC(=O)N(c2ccc(Cl)cc2)C1 (centres undefined) | -14 | 27 | 48* | 7 | 43 | -22
O=C(Nc1ccc(-c2cn3ccsc3n2)cc1)C1CC1 | 2 | 17 | 57* | 8 | 9 | 26
Cc1ccc(-c2nc3cc(N)ccc3o2)cc1 | 27 | 36 | 41* | -12 | 25 | 30*
O=C(/C=C/c1ccc(Br)cc1)c1ccc(NC(=O)c2ccco2)cc1 | x | 33 | 41* | 20 | 35 | 8
S=C(NCc1ccco1)Nc1cc(-c2ccccc2)[nH]n1 | 8 | 33 | 40* | 17 | 41 | 31
CCCn1c(/N=C/c2c[nH]c3ccccc23)nc2ccccc21 | 3 | 26 | 2 | 14 | 37 | x
Cc1c(Cl)cccc1NC(=S)NCc1ccc(Cl)cc1 | x | 25 | -10 | 15 | -11 | x
S=c1[nH]nc(-c2ccc(Cl)cc2Cl)n1Cc1ccccc1 | 18 | 28 | 56* | 11 | 44 | 17
O=C(c1ccc([N+](=O)[O-])o1)N1CCN(c2nc3ccc(F)cc3s2)CC1 | x | 3 | 40* | 24 | -41 | 81*
CCOC(=O)N1CCN(S(=O)(=O)c2ccc(C(=O)N(CCN(C)C)c3nc4ccc(CC)cc4s3)cc2)CC1 | 9 | 31 | 7 | 23 | 8 | x
CN1CCN(C(=O)CCCN2C(=O)/C(=C/c3cccc(Br)c3)SC2=S)CC1 | -19 | 26 | 37 | 21 | 46 | x
O=c1nc(/C=C/c2ccc(O)c(O)c2)oc2ccccc12 | -5 | x | x | x | x | x
Cc1ccc(NC(=O)CN2C(=O)c3ccccc3C2=O)c(C)c1 | 23 | -25 | 97* | 20 | -13 | 1
CC1=NN(/C(=N\c2nnc(C)s2)Nc2ccc(C(C)(C)C)cc2)[C@H](c2ccc(C)cc2)S1 | 1 | 34 | 52* | 12 | 50 | 16
Cn1c(=O)c2c(nc(N/N=C/c3cccs3)n2Cc2ccccc2)n(C)c1=O | 26 | -6 | 3 | 16 | 0 | x
Cc1cc(CC(C)C)n(-c2nc3ccccc3c(=O)n2OCC(=O)N(C)C)n1 | 7 | 15 | 5 | 2 | 18 | x
CCSC(C)CC1CC(=O)CC(=O)C1 (centres undefined) | 10 | -4 | 2 | 15 | 1 | x
O=C(Cn1ccc(C(F)(F)F)n1)N=Nc1c(O)[nH]c2ccccc12 | 5 | 15 | 24 | 8 | 11 | x
CCNC(=S)N/N=C/c1cn(Cc2ccc(F)cc2)c2ccccc12 | 3 | 32 | 43* | 20 | 40 | 51*
Cc1ccc(S(=O)(=O)n2nc(C)cc2C)cc1 | 6 | 18 | 1 | 0 | 3 | x
O=C(Nc1ccc(S(=O)(=O)N2CCc3ccccc32)cc1)c1ccc2c(c1)OCO2 | 37 | 33 | 44* | 14 | 27 | 47*
CC(C)CNS(=O)(=O)c1ccc(CCC(=O)N2CCC(C(N)=O)CC2)cc1 | -15 | -10 | -14 | 12 | -4 | x
CC(C)CNc1nnnc2c1sc1nc(N3CCOCC3)c3c(c12)CC(C)(C)SC3 | 4 | 37 | 40* | 8 | 4 | 21
SMILES | NALP1 yeast inh | tim10-1 inh | TIM10 inh | NLRP3 yeast inh | tim23-1 inh | TIM10 conf
Cc1ccc(-c2onc3ccc(C(=O)/C=C/N(C)C)cc23)cc1 | -1 | 36 | 22 | 2 | 27 | x
COc1ccc(NC(=O)C2=CC(c3cccs3)=NS(=O)(=O)N2C)cc1 | -5 | 6 | 1 | 7 | 18 | x
COc1ccc(C(=O)N2CCCC(c3ccccc3)=N2)cc1 | 5 | 40 | 45* | 30 | 39 | 22
C=CCC[C@H](Cc1ccc(F)cc1)C(=O)OC[C@@H](NC(=O)[C@@H](CC=C)CC(=O)N(CCO)Cc1ccccc1)C(C)(C)C | x | 17 | 2 | 23 | 19 | x
CC(C)c1nnc(SCC(=O)NC2CCCC2)n1C | 12 | -13 | -10 | 6 | 12 | x
Cc1ccc2c(=O)n3c(nc2c1)C(Cc1ccccc1)NC(=O)c1ccc(Cl)cc1-3 (centres undefined) | x | 11 | 4 | -1 | 13 | x
O=C(Cn1nc(C(=O)O)c2ccccc2c1=O)NC12CC3CC(CC(C3)C1)C2 | 6 | 37 | 68* | 11 | 32 | 20
CCOC(=O)c1ccc(N2C(=O)CC(N(C)CCc3ccc(OC)c(OC)c3)C2=O)cc1 (centres undefined) | 21 | 35 | 43* | 25 | 36 | 46*
CCn1c(=O)c(C(=O)NCc2cccnc2)c(O)c2ccccc21 | 22 | 32 | 44* | 6 | 42 | 33*
O=C(Oc1coc(CSc2ncccn2)cc1=O)c1ccc(Br)o1 | 12 | 37 | 44* | -4 | 25 | 18
Cc1c([N+](=O)[O-])c(C(=O)N2CCCC2)nn1C | -10 | 4 | 8 | -11 | 6 | x
CN(C)c1ccc(C(C(=O)NCc2ccccc2)N(Cc2cccnc2)C(=O)c2snc(C(N)=O)c2N)cc1 (centres undefined) | 8 | 17 | -9 | -3 | 14 | x
Cc1cccc(/C=N/n2c(C3CCCCC3)n[nH]c2=S)c1 | 2 | 30 | 40* | 33 | 33 | 49*
CC1CC(C)CN(CCCNC(=O)CN2C(=O)c3cccnc3Oc3ccc(Cl)cc32)C1 (centres undefined) | 17 | 0 | 6 | 1 | 9 | x
COc1cc(NC(=S)Nc2ccc(Br)cc2Cl)c(OC)cc1Cl | 6 | 39 | 36 | 18 | 21 | x
COc1ccc(N(CC(=O)Nc2ccccc2OC)S(=O)(=O)c2ccc(OC)c(OC)c2)cc1 | -5 | 23 | 7 | 4 | 19 | x
O=C1CSC(c2cn(-c3ccccc3)nc2-c2cc3ccccc3oc2=O)N1Cc1ccco1 (centres undefined) | 12 | 33 | 42* | 2 | 27 | 8
CCOC(=O)C1=C(C)N(CCCC(=O)O)C(=O)NC1c1ccccc1OS(=O)(=O)c1ccccc1[N+](=O)[O-] (centres undefined) | x | -18 | 97* | 18 | -4 | -11
Cc1nn(-c2ccccc2)c(C)c1/C=N/NC(=O)c1ccc(F)cc1 | x | 20 | 12 | -2 | 16 | x
Cc1ccc(NC(=S)N/N=C/c2ccc([N+](=O)[O-])s2)cc1 | 26 | 18 | 46* | 16 | -11 | -18
CCCc1nc2oc3c(NCC(C)O)ncnc3c2c2c1CCCC2 (centres undefined) | 8 | 34 | 41* | 18 | 31 | 45*
Cn1c(=O)cc(Nc2ccccc2)c2c(=O)n(-c3ccccc3)c(=O)n(-c3ccccc3)c21 | 17 | -11 | 7 | 3 | 10 | x
CCc1ccccc1NC(=O)CNC(=O)CCNC(=O)Nc1ccccc1 | x | 2 | 4 | 7 | 12 | x
CC1=NN(c2ccccc2)C(=O)/C1=C\C=C\c1ccccc1 | -3 | 28 | 54* | 11 | 42 | 38*
O=C(COC(=O)c1ccc([N+](=O)[O-])o1)Nc1ccc(F)cc1 | x | -139 | -106 | 9 | 15 | x

Screening results from PubChem.
